From PubChem BioAssay
Only some compounds are listed: those with a hit (about 12% of all), similar ones and a draw of the others.
BAZ2B block – qHTS Assay for Inhibitors of BAZ2B; Bromodomain adjacent to zinc finger domain protein 2B (Homo sapiens), Q9UIF8; AlphaScreen BAZ2B-H3K14Ac peptide displacement; Potency, µM (top dose mostly 114 µM), inactives show at the highest dose activity change, negative = inhibition, usual class: inhibitors; actives 4.4% (n = 360,000); AID 504333, 2011; further: on the % scale 0 is the no-effect control and ±100 the full control effect; nearly all actives have a fitted effect of over 60% in size
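BAZ2B (50 nM) with biotin-H3(5-23)K14Ac peptide (50 nM) in PBS pH 7.4, 0.01% Tween-20, preformed 30 min, then compound 30 min at room temperature; top concentration 110uM. AlphaScreen streptavidin donor/nickel chelate acceptor beads (10 ug/mL final), 20 min dark, signal read.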
JMJD2A Tudor – qHTS Assay for Inhibitors of JMJD2A-Tudor Domain | AID 504339, 2011 | actives 4.4% (n = 390,000) | Potency, µM (top dose mostly 114 µM), without a hit: top-dose activity change, negative = inhibition, hits mostly inhibitors | Lysine-specific demethylase 4A (Homo sapiens), O75164 | AlphaScreen JMJD2A-Tudor / H3K4me3 peptide binding; further: on the % scale 0 is the no-effect control and ±100 the full control effect; nearly all actives have a fitted effect of over 50% in size
Sfp inh – qHTS Assay for Inhibitors of Bacillus subtilis Sfp phosphopantetheinyl transferase (PPTase). 4'-phosphopantetheinyl transferase ffp (Bacillus subtilis), Q9F4F7. Biochemical Sfp PPTase activity, qHTS. Potency, µM, without a hit: largest response in the series, negative = inhibition, actives largely listed as inhibitors. actives 3.5% (n = 310,000). AID 1490, 2009;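 further: the enzyme is Sfp with the accession as filed and its product quenches rhodamine fluorescence; 0% = enzyme reaction without inhibitor and -100% = no enzyme wells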
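After 15 min at room temperature with compound, 15 nM Sfp received 5 uM rhodamine-CoA plus 12.5 uM BHQ-2-ybbR (50 mM Hepes pH 7.6, 10 mM MgCl2). Rate came from the fluorescence difference over 30 min, ex 525/em 598 nm.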
HP1b binding inh – HTS for Inhibitors of HP1-beta Chromodomain Interactions with Methylated Histone Tails. Chromobox protein homolog 1 (Homo sapiens), P83916. AlphaScreen HP1-beta / biotin-H3K9me3 peptide binding. Potency, µM (highest dose often 114 µM), for the others: at the highest dose activity change, negative = inhibition, most hits filed as inhibitors. actives 0.56% (n = 390,000). AID 540317, 2011; further: nearly all actives have a fitted effect of over 70% in size
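AlphaScreen: HP1-beta (50 nM) preformed 30 min with biotin-H3(1-18)K9me3 peptide (50 nM) in PBS pH 7.4, 0.01% Tween-20. Compound added for 30 min at RT, then streptavidin donor/nickel chelate acceptor beads (10 ug/mL) for 30 min.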
G9a inh – qHTS Assay for Inhibitors of Histone Lysine Methyltransferase G9a. Histone-lysine N-methyltransferase EHMT2 (Homo sapiens), Q96KQ7. G9a H3K9 monomethylation, AlphaScreen, 2 h. Potency, µM (highest dose often 102 µM), without a hit: top-dose activity, negative = inhibition, hits mostly inhibitors. actives 8.8% (n = 350,000). AID 504332, 2011; further: on the % scale 0 is the no-effect control and ±100 the full control effect; nearly all actives have a fitted effect of over 75% in size
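Chemiluminescent proximity detection of H3K9 monomethylation, read after 10 min bead incubation in the dark. Reaction: 20 nM G9a, 500 nM biotin-H3K9 peptide, 20 uM SAM cofactor, 2 h, room temperature, following 15 min enzyme-compound preincubation.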
* marks the source's active call; other numbers are inactive results; [ ] = another dose, or the depositor's remark. The call rests on the fitted dose curve; in most records, active means well fitted curve in the direction sought with a large enough effect; inconclusive means small, poorly fitted or top-dose-only effect, or another doubt; inactive means no such curve, though single readings can be large; an effect the other way counts as inactive or inconclusive. Potency means the concentration at half of the fitted maximal effect.

For O=C(O)c1ccccc1SCC(=O)N1c2ccccc2Sc2ccccc21 the results were BAZ2B block 12%, JMJD2A Tudor -22%, Sfp inh 89µM*, HP1b binding inh -5% and G9a inh 41%[59 µM].
Clc1ccc(CC[C@H](Cn2ccnc2)Sc2c(Cl)cccc2Cl)cc1 was read as Sfp inh inconclusive and G9a inh -6%[21.5 µM].
For CCc1nnc(NS(=O)(=O)c2ccc(N=Cc3c(O)n(-c4ccc(Cl)cc4)c(=O)[nH]c3=O)cc2)s1 the results were BAZ2B block -14%, JMJD2A Tudor 35µM*, Sfp inh 13%, HP1b binding inh -3% and G9a inh inconclusive.
`CC(=O)[C@@H]1CC[C@@H]2[C@@H]3CCC4=CC(=O)CC[C@@]4(C)[C@H]3CC[C@]21C` gave Sfp inh 7% and G9a inh 22%[21.5 µM].
For O=C(Nc1ccccc1)N1CC[C@@]2(CCCNC2)C1 the results were Sfp inh inconclusive and G9a inh -2%[12.7 µM].
`O=c1[nH]c(=O)n(Cc2ccco2)c(O)c1C=NC1CC1` gave BAZ2B block 4%, JMJD2A Tudor -14%, Sfp inh -15%, HP1b binding inh 22% and G9a inh 5%[59 µM].
`CCCCOC(=O)N(C)SN(C)C(=O)Oc1cccc2c1OC(C)(C)C2` gave Sfp inh -13%.
Screening O=P(/C(=N/O)N1CCOCC1)(N1CCOCC1)N1CCOCC1 returned BAZ2B block -6%, JMJD2A Tudor -3%, Sfp inh -4%, HP1b binding inh 27% and G9a inh 14µM*.
`COc1cccc(NC(=O)[C@@H](NC(=O)N2C[C@H]3C[C@@H](C2)c2cccc(=O)n2C3)C(C)C)c1` gave BAZ2B block 25%, JMJD2A Tudor -7%, Sfp inh 13% and HP1b binding inh 47%.
COc1cccc(N2C(=O)NC(=O)C3(Cc4cc(C)ccc4N(C)C3)C2=O)c1 (stereo not drawn) was read as BAZ2B block 5%, JMJD2A Tudor inconclusive, Sfp inh -1%, HP1b binding inh 42% and G9a inh 2.8µM*.
Screening Oc1ccc(/C=N/NP(=S)(c2ccccc2)c2ccccc2)c(O)c1O returned BAZ2B block inconclusive, JMJD2A Tudor inconclusive, Sfp inh 40µM*, HP1b binding inh -11% and G9a inh inconclusive.
For CCN(CC)S(=O)(=O)c1ccc(NN=C(C#N)C#N)cc1 the results were BAZ2B block inconclusive, JMJD2A Tudor inconclusive, Sfp inh 8%, HP1b binding inh inconclusive and G9a inh inconclusive.
For Oc1cc2c(cc1O)[C@H]1c3ccccc3CN[C@@H]1CC2 the results were BAZ2B block inconclusive, Sfp inh 32µM* and G9a inh 2.5µM*.
Screening O=C1NC(=O)C(=Cc2cc([N+](=O)[O-])ccc2N2CCCCC2)C(=O)N1 returned BAZ2B block -12%, JMJD2A Tudor -20%, Sfp inh 16%, HP1b binding inh 24% and G9a inh 10%[59 µM].
For C/C=C1\C[N@@+]2(C)CC[C@@]34C(=C(C=O)[C@H]1C[C@H]32)Nc1ccccc14 the results were Sfp inh 35µM* and G9a inh inconclusive.
For N#CC(C#N)=NNc1ccc(-n2ccc(C(F)(F)F)n2)cc1 the results were BAZ2B block 32µM*, JMJD2A Tudor inconclusive, Sfp inh -4%, HP1b binding inh -18% and G9a inh 32µM*.
`C=CCN1CCc2cccc3c2[C@H]1Cc1ccc(O)c(O)c1-3` gave BAZ2B block inconclusive, JMJD2A Tudor 16µM*, Sfp inh 45µM*, HP1b binding inh 35µM* and G9a inh 0.53µM*.
For CCCN1CCc2cc(O)cc3c2C1Cc1ccc(O)c(O)c1-3 (stereo not drawn) the results were Sfp inh 35µM* and G9a inh 0.32µM*.
